# Source: PubChem (several laboratories)
# CYP2C19 inhib: human CYP2C19 inhibition. P33261. CYP2C19 Supersomes, luciferin-H EGE luminescence, 30 min. inhibition, % at 5 µM. 96,000 tested, 21% active. AID 778;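 active = CYP2C19 inhibition above a set limit at 5 µM in the primary screen, cut at about 50% in these data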;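 note: plate controls were negative control wells for no effect and 2.5 mM tranylcypromine positive control for full effect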
# Target sequence (P33261 whole entry, looked up): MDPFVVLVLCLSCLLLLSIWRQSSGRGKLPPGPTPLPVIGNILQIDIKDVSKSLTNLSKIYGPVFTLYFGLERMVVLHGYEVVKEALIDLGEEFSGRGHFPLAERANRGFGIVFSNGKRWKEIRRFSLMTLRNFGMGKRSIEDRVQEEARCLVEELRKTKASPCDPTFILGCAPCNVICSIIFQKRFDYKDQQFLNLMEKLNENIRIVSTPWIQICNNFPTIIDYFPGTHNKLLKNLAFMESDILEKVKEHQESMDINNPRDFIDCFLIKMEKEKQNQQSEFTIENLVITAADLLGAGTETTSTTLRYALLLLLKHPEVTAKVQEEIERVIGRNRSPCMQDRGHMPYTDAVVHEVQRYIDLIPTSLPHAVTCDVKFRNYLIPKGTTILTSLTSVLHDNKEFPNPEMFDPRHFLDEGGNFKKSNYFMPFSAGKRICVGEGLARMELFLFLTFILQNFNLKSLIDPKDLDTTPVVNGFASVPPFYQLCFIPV
# CYP2C9 inhib: blocks human cytochrome P450 2C9; inhibition, % at 5 µM; AID 777; CYP2C9 Supersomes, luciferin-H conversion, luminescence; 96,000 tested, 20% active;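 active = blocking of liver enzyme CYP2C9 beyond about 50% at 5 µM, limit read from the data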
# CYP2C19 act: activators of human cytochrome P450 2C19; P33261; recombinant CYP2C19, luciferin-H EGE luminescence; active compounds read high; 0 = fully inhibited enzyme, 1 = untreated enzyme; activation factor at 5 µM; 96,000 tested, under 10 active; AID 1025;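 active = activation factor of at least 2 at 5 µM in the primary screen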;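 note: 0 = wells with 2.5 mM tranylcypromine and 1 = vehicle-only wells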
# CYP2C9 act: activators of human CYP2C9 | P11712 | recombinant CYP2C9, luciferin-H conversion, luminescence; active compounds read high; factor 1 = untreated enzyme, 0 = blocked | activation factor at 5 µM | 96,000 tested, 1.4% active | AID 1024;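 active = activation factor of 2 or more for CYP2C9 at a 5 µM dose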;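 note: 0 = sulfaphenazole-blocked wells and 1 = vehicle-only wells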
# Plk1 PBD FP: Plk1 (human) PBD binding inhibition | P53350 | Plk1 PBD phosphopeptide binding, fluorescence polarization | inhibition, %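 (tested at about 20 µM)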 | 97,000 tested, 0.13% active; in the data active = inhibition above about 34%, passing the limit was not always enough
# PLK1 kinase inh: inhibitors of human PLK1 kinase; recombinant PLK1 kinase, TR-FRET peptide phosphorylation; 97,000 tested, 0.53% active; AID 619; inhibition, % at 10 µM;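 active = inhibition of 50% or more in the single-concentration screen; inactive = inhibition below 50%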;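 note: 0% = DMSO max control and 100% = H-89 dihydrochloride min control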
# Numbers without * were called inactive; · = not tested or not shown. Most compounds without a hit are left out; they make up all but 28% or so of the library.
SMILES,CYP2C19 inhib,CYP2C9 inhib,CYP2C19 act,CYP2C9 act,Plk1 PBD FP,PLK1 kinase inh
O=C1c2ccccc2C(=O)N1n1c(=O)[nH]c2ccccc2c1=O,6,6,0.9,0.9,13,-6
Cc1sc2nc(SCC(=O)N3CCCC3)[nH]c(=O)c2c1C,-1,24,1,0.8,·,·
CC(C)CNC(=O)COc1ccc2c3c(c(=O)oc2c1)CCC3,48,76*,0.5,0.2,9,-6
CCN1CCN(C(C)C(=O)Nc2c(C)n(C)n(-c3ccccc3)c2=O)CC1 (configuration not stated),-10,-10,1.1,1.1,21,-14
CC1=CC(=O)N(c2cccc(C(F)(F)F)c2)C1c1ccc(Cl)cc1 (configuration not stated),70*,40,0.3,0.6,-2,-10
COc1ccc(NC(=O)CC2C(=O)N(c3ccc(OC)cc3)C(=O)N2CCN2CCN(C)CC2)cc1 (configuration not stated),0,3,1,1,27,-10
C=CCNc1nc(-c2ccc(Cl)cc2)cs1,32,1,0.7,1,5,-6
Cn1c(SCC(=O)Nc2ccc3c(c2)OCCO3)nnc1-c1ccccn1,-5,-2,1,1,4,-5
Cc1cc(NC(=O)C2C3C(=O)N(Cc4ccc(Cl)cc4)C(C(=O)NCc4ccccc4)C34C=CC2(C)O4)no1 (configuration not stated),40,83*,0.6,0.2,-10,-5
CCCCC(=O)Nc1ccc(C(=O)N2CCN(c3ccccc3OC)CC2)cc1,57*,77*,0.4,0.2,3,-6
COc1cccc2c1N1C(=O)c3c(C(=O)O)cccc3C1CC2(C)C (configuration not stated),-2,70*,1,0.3,-7,-9
CCN(c1cccc(C)c1)S(=O)(=O)c1ccc2c3c(cccc13)C(=O)N2,·,·,·,·,9,-9
c1ccc(Cn2nnnc2-c2ccco2)cc1,45,16,0.5,0.8,-5,-8
COCCn1c(SCC(=O)c2ccc(Cl)cc2)nnc1C(C)C,74*,11,0.3,0.9,-9,-3
CC(C)(C)c1ccc(S(=O)(=O)N2CC(=O)Nc3ccccc32)cc1,82*,10,0.2,0.9,1,-12
COc1ccc(C(=O)Nc2ccccc2NC(=O)c2ccco2)cc1OC,-4,21,1,0.8,·,·
CC(C)n1c(SCC(=O)N2c3ccccc3CCc3ccccc32)nc2c1c(=O)n(C)c(=O)n2C,·,·,·,·,-4,-6
CCCCSCCCNC(=O)Nc1cccc(OC)c1,80*,73*,0.2,0.3,-3,-6
OC(COc1ccc2c(c1)CCC2)CN1CCN(c2ccccc2F)CC1 (configuration not stated),51*,-2,0.5,1,-16,-5
CCOC(=O)c1cnn(-c2c(Cc3ccccc3)c(C)nc3c(-c4ccccc4)c(C)nn23)c1N,-26,1,1.3,1,-22,-7
COc1ccc(OC)c(C2C(C#N)=C(N)Oc3c2c(C)nn3-c2cccc(Cl)c2)c1 (configuration not stated),83*,98*,0.2,0,-7,-2
O=C(NC1CC2CCCC(C1)N2CC(=O)N1CCCc2ccccc21)C1CCCCC1 (configuration not stated),·,·,·,·,8,-17
CC(C)CNC(=S)NC1CCCC1,35,20,0.6,0.8,2,-6
Cc1cc(C)c2nc(N3CCC(C(=O)N4CCN(C(=O)c5ccco5)CC4)CC3)sc2c1,52*,52*,0.5,0.5,9,-14
CCCn1c2ccccc2c2nnc(SCC(=O)OCC)nc21,66*,24,0.3,0.8,-13,3
SMILES,CYP2C19 inhib,CYP2C9 inhib,CYP2C19 act,CYP2C9 act,Plk1 PBD FP,PLK1 kinase inh
O=C1c2ccccc2NC(c2c(Cl)cccc2Cl)N1Cc1ccccc1 (configuration not stated),-3,2,1,1,3,-8
COc1ccc(/C=C2\CCCC3C2=NN(C(=O)COC(=O)CNC(=O)c2ccccc2)C3c2ccc(OC)cc2)cc1 (configuration not stated),23,74*,0.8,0.3,6,-17
CCOC(=O)c1c(C)c(C(=O)NC(C)COC)c(C)n1CC (configuration not stated),5,0,0.9,1,·,·
O=C1CC(c2ccncc2)c2cc3c(cc2N1)OCO3 (configuration not stated),48,68*,0.5,0.3,3,-2
COc1ccccc1NC(=O)C1=C(C)Nc2nnnn2C1c1ccncc1 (configuration not stated),9,0,0.9,1,47,-5
O=C(CSc1nccc(=O)[nH]1)N1CCc2ccccc2C1,12,17,0.9,0.8,10,-8
O=c1n(-c2ccccc2)c(=O)n(Cc2ccccn2)n1Cc1ccccn1,-5,-15,1,1.2,-14,-14
O=c1oc2ccccc2c2c1ncn2CCN1CCOCC1,50*,-14,0.5,1.1,17,8
CCn1c2ccccc2c2cc(NC(=O)c3ccco3)ccc21,45,-40,0.5,1.4,·,·
COc1ccc(OC)c2c(C)cc(N3CCN(C(=O)c4ccc(F)cc4)CC3)nc12,3,19,1,0.8,-4,-6
O=C(NCc1ccccc1Cl)C1CCCN(S(=O)(=O)c2cccc3nsnc23)C1 (configuration not stated),77*,50*,0.2,0.5,-11,-9
COc1cc(OC)c(N2CC34C=CC(O3)C(C(=O)O)C4C2=O)cc1Cl (configuration not stated),-4,-7,1,1.1,22,4
Cc1ccc(-c2nc3cccnc3s2)cc1NS(=O)(=O)c1ccc2c(c1)OCCO2,-14,74*,1.1,0.3,19,2
CCCOc1ccc(C(=O)N2CC3(CC(c4cccc(NC(=O)[C@@H]5CCC(=O)N5)c4)=NO3)C[C@H]2C(=O)NC2(C(N)=O)CC2)cc1 (some centres not stated),16,-2,0.8,1,-19,3
CC(C)n1cnc2cc(NCc3ccco3)ccc21,23,18,0.8,0.8,14,-13
Brc1c(CSc2nnc(-c3ccco3)o2)nc2ccccn12,78*,-122,0.2,2.2*,-3,0
Cc1ccc(NC(=O)CCC(=O)c2cccs2)cc1,82*,41,0.2,0.6,-6,-4
O=C1CCCN1CCCNCC(=O)N1c2ccccc2Sc2ccccc21,8,10,0.9,0.9,-5,-12
CC1=C(C(=O)Nc2ccccn2)C(c2cccnc2)n2nnnc2N1 (configuration not stated),2,4,1,1,-11,-3
CC(C)(C)c1cc(Br)ccc1OCC(=O)Nc1ncn[nH]1,54*,34,0.5,0.7,-1,-7
Cn1c(=O)c(=O)n(C)c2cc(S(=O)(=O)N3CCC(Cc4ccccc4)CC3)ccc21,-3,-2,1,1,-14,-18
CCOc1ccc(-c2nc(CSCC(=O)N3CCN(c4cccc(OC)c4)CC3)c(C)o2)cc1,83*,94*,0.2,0.1,-5,64*
CC(C)NC(=O)COC(=O)c1ccccc1Oc1ccccc1,87*,72*,0.1,0.3,1,-15
COCCN(CCOC)S(=O)(=O)c1ccc(C(=O)Nc2nc(-c3ccncc3)cs2)cc1,56*,69*,0.4,0.3,-13,-8
